Data taken from the supplement of paper PMC10849652.
Targets with a hit are over-represented here; the source holds about 8,800 in all. About 0.5% of all pairs of compound and target were hits.

Legend:
Assay in all cases: log2 fold change, soluble protein after heating vs DMSO (PISA); higher = thermal stabilisation; K562 lysate, 10 uM; active = over 0.2 and 3.5 SD of the protein, either way, in both replicates (recomputed)
[1] = compound: C#Cc1cccc(Nc2ncnc3cc(OCCOC)c(OCCOC)cc23)c1 [erlotinib]
Outline: (§1)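 K562 pellets were dounce-homogenised in PBS pH 7.4 with 1 mM MgCl2, and the crude extract at 1 mg/mL protein was treated with 10 μM compound for 30 min. Aliquots were heated for 3 min across 48°C-58°C, pooled, and brought to 0.5% NP-40 at 4°C; soluble protein was the supernatant after 21,000xg for 90 min. Soluble protein was quantified by TMTpro 16plex LC-MS/MS with channel sums equalised, and reported as log2 fold change in thermal stability against DMSO controls, with values from duplicates.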

[2] = compound: C/C(=N\NC(=O)C1=CC(=CC=C1)S(=O)(=O)N2CCOCC2)/C3=C(C=CC(=C3)Cl)O
Outline: as §1

[3] = compound: C1=CC(=CC=C1C2=NC3=C(N2)C=C(C=C3)C(=O)N)OC4=CC=C(C=C4)Cl
Outline: as §1

[4] = compound: C1=CC2=C(C=CC(=C2)/C=C\3/C(=O)NC(=NCC4=CC=CS4)S3)N=C1
Outline: as §1

[5] = compound: C1=CC2=NC=CN=C2C=C1/C=C/3\C(=O)NC(=O)S3
Outline: as §1

[6] = compound: C1=CC=C(C=C1)C2=NC(=C(N2)C3=CC=NC=C3)C4=CC(=C(C=C4)Cl)O
Outline: as §1

[7] = compound: C1=CC=C2C(=C1)C3=NNC4=CC=CC(=C43)C2=O
Outline: as §1

[8] = compound: C1CCN(C1)C(=O)NC2=CC=CC(=C2)NC3=NC=C(C(=N3)NCCC4=CN=CN4)Br
Outline: as §1

[9] = compound: C1CN(CCC1(CC2=CC=C(C=C2)Cl)N)C3=NC=NC4=C3C=CN4
Outline: as §1

[10] = compound: C1COCCN1CCN2C3=CC=CC=C3N=C2NC(=O)C4=CC(=CC=C4)[N+](=O)[O-] [IRAK-1-4 Inhibitor I]
Outline: as §1

[11] = compound: C=CC(=O)N1CCC[C@@H](n2nc(-c3ccc(Oc4ccccc4)cc3)c3c(N)ncnc32)C1 [ibrutinib]
Outline: as §1

[12] = compound: CC(=O)c1cnc2ccc(-c3cc(Cl)c(O)c(Cl)c3)nc2c1N[C@H]1CC[C@H](CN(C)C)CC1
Outline: as §1

[13] = compound: CC(C)(C)Cn1c(N)nc2ccc(-c3[nH]c(C(C)(C)C)nc3-c3ccc(F)cc3)nc21 [ralimetinib]
Outline: as §1

[14] = compound: CC(C)(O)CC(=O)NCCn1ccc2ncnc(Nc3ccc(Oc4cccc(C(F)(F)F)c4)c(Cl)c3)c21
Outline: as §1

[15] = compound: CC(C)C1=C2N=C(C=C(N2N=C1)NCC3=CC=CC=C3)NCCCCCCN
Outline: as §1

[16] = compound: CC1=C(C(CC(=O)N1)C2=CC=C(C=C2)C(F)(F)F)C(=O)NC3=C(C=C4C(=C3)C=NN4)F
Outline: as §1

[17] = compound: CC1=C(C2=C(C=C1)C(=O)C3=CC=CC=C3N2CCCN)C
Outline: as §1

[18] = compound: CC1=C(C=C(C=C1)NC(=O)C2=CC(=CC=C2)C(C)(C)C#N)NC3=CC4=C(C=C3)N=CN(C4=O)C
Outline: as §1

[19] = compound: CC1=C(C=C(C=C1)NC(=O)C2=CC(=CC=C2)N(C)C)NC(=O)C3=CC=C(C=C3)O
Outline: as §1

[20] = compound: CC1=CC=C(C=C1)SC2=C3C=C(SC3=CN=C2)C(=O)N
Outline: as §1

Measured: log2 fold change

LAMP1 (UniProt P11279)
Chain of UniProt P11279 (P11279 whole entry, looked up): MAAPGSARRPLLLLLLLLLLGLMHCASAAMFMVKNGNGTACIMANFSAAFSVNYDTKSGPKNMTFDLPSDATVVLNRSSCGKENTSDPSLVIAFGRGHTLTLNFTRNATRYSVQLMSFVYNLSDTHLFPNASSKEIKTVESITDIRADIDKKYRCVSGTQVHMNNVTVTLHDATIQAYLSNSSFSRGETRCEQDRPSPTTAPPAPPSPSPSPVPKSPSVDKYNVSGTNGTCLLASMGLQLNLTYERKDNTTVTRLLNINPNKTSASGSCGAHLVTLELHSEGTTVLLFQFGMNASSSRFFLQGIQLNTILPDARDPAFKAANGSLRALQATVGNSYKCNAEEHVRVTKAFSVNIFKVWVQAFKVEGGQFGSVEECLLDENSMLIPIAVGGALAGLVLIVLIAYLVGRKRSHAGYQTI
inactive: [1] 0.024 | [2] 0.012 | [3] 0.021 | [4] -0.009 | [5] 0.012 | [6] 0.006 | [7] -0.006 | [8] -0.023 | [9] 0.038 | [10] 0.091 | [11] 0.034 | [12] -0.031 | [13] -0.003 | [14] -0.11 | [15] 0.008 | [16] 0.01 | [17] 0.003 | [18] 0.022 | [19] -0.04 | [20] -0.032

KIF21A isoform 5 (UniProt Q7Z4S6)
Chain of UniProt Q7Z4S6 (Q7Z4S6 whole entry, looked up): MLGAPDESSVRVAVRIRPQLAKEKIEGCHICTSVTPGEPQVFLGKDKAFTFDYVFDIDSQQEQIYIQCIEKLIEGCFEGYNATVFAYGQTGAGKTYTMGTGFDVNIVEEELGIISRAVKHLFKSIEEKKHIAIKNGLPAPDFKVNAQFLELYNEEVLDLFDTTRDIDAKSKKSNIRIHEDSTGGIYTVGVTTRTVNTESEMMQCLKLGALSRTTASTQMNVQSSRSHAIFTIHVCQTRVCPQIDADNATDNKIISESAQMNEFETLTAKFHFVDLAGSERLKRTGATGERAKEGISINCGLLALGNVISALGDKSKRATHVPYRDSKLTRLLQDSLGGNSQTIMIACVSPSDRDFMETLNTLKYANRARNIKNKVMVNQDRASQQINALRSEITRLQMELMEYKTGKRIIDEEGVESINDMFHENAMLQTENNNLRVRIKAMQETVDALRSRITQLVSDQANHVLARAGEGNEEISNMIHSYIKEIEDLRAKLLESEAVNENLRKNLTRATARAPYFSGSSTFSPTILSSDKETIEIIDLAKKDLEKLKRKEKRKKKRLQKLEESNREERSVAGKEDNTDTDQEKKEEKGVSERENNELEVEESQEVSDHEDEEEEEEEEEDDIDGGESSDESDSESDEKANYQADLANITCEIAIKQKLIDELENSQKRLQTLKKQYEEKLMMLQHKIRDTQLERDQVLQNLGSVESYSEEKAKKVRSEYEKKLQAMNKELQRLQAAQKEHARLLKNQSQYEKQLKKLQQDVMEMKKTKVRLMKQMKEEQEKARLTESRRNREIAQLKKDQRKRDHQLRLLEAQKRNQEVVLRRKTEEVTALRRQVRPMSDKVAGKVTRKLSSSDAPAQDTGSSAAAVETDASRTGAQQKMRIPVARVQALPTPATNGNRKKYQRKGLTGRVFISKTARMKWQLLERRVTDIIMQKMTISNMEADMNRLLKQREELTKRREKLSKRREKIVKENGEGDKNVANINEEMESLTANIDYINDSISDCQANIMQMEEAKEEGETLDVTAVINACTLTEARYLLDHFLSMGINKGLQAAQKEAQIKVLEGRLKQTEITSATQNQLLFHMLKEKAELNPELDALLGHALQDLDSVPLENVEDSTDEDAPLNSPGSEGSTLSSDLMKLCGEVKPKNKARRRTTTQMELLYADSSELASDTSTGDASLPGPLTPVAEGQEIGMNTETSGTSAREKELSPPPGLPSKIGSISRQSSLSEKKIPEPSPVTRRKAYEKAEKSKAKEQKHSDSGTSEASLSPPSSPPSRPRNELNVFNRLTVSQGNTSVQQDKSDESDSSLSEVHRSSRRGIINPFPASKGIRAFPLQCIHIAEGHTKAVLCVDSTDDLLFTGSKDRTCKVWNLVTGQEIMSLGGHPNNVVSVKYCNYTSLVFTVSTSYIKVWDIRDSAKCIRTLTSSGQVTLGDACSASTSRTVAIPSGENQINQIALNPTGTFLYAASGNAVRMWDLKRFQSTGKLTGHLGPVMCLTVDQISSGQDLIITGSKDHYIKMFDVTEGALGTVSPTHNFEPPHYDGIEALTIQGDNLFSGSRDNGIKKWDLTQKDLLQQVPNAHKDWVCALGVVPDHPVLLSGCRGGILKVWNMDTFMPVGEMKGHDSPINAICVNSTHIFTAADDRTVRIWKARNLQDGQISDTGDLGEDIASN
inactive: [1] -0.025 | [2] 0.022 | [3] -0.002 | [4] 0.01 | [5] -0.013 | [6] -0.016 | [7] -0.034 | [8] -0.009 | [9] 0.01 | [10] -0.002 | [11] 0.027 | [12] -0.002 | [13] 0.015 | [14] 0 | [15] 0.002 | [16] 0.034 | [17] -0.031 | [18] 0.025 | [19] 0.014 | [20] 0.024

MPI (UniProt P34949)
Chain of UniProt P34949 (P34949 whole entry, looked up): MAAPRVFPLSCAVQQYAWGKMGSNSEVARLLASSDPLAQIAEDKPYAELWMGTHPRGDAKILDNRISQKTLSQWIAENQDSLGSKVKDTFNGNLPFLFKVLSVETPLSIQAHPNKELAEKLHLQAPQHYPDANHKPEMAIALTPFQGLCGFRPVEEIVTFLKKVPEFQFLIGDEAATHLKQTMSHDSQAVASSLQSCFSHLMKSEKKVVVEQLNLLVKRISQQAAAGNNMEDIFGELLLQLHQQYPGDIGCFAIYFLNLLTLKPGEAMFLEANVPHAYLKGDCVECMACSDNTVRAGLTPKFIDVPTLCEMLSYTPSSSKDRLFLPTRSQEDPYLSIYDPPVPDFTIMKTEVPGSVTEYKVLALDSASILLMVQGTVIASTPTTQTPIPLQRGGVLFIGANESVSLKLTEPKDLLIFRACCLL
inactive: [1] 0.02 | [2] 0.045 | [3] 0.046 | [4] -0.018 | [5] -0.014 | [6] 0.022 | [7] -0.02 | [8] -0.003 | [9] 0.038 | [10] 0.035 | [11] 0.029 | [12] 0.031 | [13] -0.06 | [14] 0.009 | [15] -0.039 | [16] -0.004 | [17] -0.051 | [18] 0.055 | [19] -0.012 | [20] -0.013

LSM8 (UniProt O95777)
Chain of UniProt O95777 (O95777 whole entry, looked up): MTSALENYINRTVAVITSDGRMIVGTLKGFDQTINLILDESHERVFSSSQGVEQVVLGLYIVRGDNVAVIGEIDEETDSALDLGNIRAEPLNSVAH
active: [5] 0.423
inactive: [1] -0.034 | [2] 0.003 | [3] -0.003 | [4] 0.027 | [6] -0.026 | [7] 0.066 | [8] -0.008 | [9] -0.021 | [10] 0.028 | [11] 0.051 | [12] 0.012 | [13] 0.055 | [14] -0.021 | [15] -0.02 | [16] -0.01 | [17] -0.011 | [18] 0.03 | [19] -0.007 | [20] 0.005

MIF4GD isoform 3 (UniProt A9UHW6)
Chain of UniProt A9UHW6 (A9UHW6 whole entry, looked up): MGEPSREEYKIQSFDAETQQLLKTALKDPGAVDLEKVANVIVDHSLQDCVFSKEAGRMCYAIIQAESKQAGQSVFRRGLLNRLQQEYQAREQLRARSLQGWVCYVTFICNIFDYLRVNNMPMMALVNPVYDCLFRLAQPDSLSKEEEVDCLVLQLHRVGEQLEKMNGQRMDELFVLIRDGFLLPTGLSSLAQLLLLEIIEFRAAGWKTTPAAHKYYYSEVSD
inactive: [1] -0.006 | [2] 0.041 | [3] 0.03 | [4] 0.028 | [5] -0.073 | [6] 0.039 | [7] -0.03 | [8] -0.052 | [9] 0.051 | [10] -0.04 | [11] 0.108 | [12] -0.032 | [13] -0.04 | [14] -0.014 | [15] 0.016 | [16] -0.002 | [17] -0.049 | [18] 0 | [19] -0.04 | [20] -0.004

MAP2K7 isoform 4 (UniProt O14733)
Chain of UniProt O14733 (O14733 whole entry, looked up): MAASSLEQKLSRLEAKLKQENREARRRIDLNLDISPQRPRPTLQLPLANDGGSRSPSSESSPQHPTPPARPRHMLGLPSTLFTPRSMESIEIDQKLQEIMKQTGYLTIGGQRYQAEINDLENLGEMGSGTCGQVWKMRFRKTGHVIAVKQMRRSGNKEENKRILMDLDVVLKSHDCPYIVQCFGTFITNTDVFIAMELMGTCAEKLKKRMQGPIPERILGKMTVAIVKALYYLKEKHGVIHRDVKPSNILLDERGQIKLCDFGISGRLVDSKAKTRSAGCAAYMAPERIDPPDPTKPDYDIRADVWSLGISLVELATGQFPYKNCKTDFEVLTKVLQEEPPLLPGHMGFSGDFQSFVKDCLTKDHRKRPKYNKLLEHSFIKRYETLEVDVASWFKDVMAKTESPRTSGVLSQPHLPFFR
inactive: [1] -0.042 | [2] -0.034 | [3] 0.037 | [4] 0.091 | [5] 0.241 | [6] 0.044 | [8] -0.106 | [9] 0.078 | [10] -0.123 | [12] 0.288 | [13] 0.028 | [14] 0.028 | [15] -0.071 | [16] -0.029 | [17] 0.011 | [18] -0.004 | [19] -0.002 | [20] 0.018
active: [7] 0.586 | [11] 1.44

KIF22 (UniProt Q14807)
inactive: [1] 0.012 | [2] -0.074 | [3] 0.076 | [4] -0.147 | [5] -0.007 | [6] -0.063 | [7] -0.123 | [8] 0.026 | [9] 0.05 | [10] 0.06 | [11] 0.012 | [12] -0.02 | [13] 0.006 | [14] -0.27 | [15] 0.028 | [16] 0.016 | [17] -0.142 | [18] 0.143 | [19] -0.027 | [20] -0.117

MBTPS1 (UniProt Q14703)
inactive: [1] 0.033 | [2] -0.022 | [3] -0.044 | [4] -0.009 | [5] -0.053 | [6] 0.029 | [7] -0.014 | [8] -0.029 | [9] 0.131 | [10] -0.026 | [11] -0.243 | [13] 0.056 | [14] -0.045 | [15] -0.029 | [17] -0.041 | [18] 0.008 | [19] 0.048

MARK1 (UniProt Q9P0L2)
inactive: [1] 0.105 | [2] 0.006 | [3] -0.018 | [4] 0.029 | [5] -0.01 | [6] -0.001 | [7] -0.26 | [8] -0.255 | [9] -0.111 | [10] -0.045 | [11] -0.006 | [12] -0.054 | [13] 0.078 | [14] 0.046 | [15] 0.021 | [16] 0.011 | [17] 0.021 | [18] 0.07 | [19] 0.04 | [20] 0.007

MINDY1 isoform 3 (UniProt Q8N5J2)
inactive: [1] 0.052 | [2] -0.006 | [3] 0.048 | [4] -0.031 | [5] 0.245 | [6] 0.053 | [7] 0.056 | [8] -0.082 | [9] -0.066 | [10] -0.02 | [11] 0.199 | [12] 0 | [13] 0.001 | [14] -0.121 | [15] -0.022 | [16] -0.179 | [17] -0.161 | [18] -0.034 | [19] 0.015 | [20] 0.065

MED8 isoform 2 (UniProt Q96G25)
Chain of UniProt Q96G25 (Q96G25 whole entry, looked up): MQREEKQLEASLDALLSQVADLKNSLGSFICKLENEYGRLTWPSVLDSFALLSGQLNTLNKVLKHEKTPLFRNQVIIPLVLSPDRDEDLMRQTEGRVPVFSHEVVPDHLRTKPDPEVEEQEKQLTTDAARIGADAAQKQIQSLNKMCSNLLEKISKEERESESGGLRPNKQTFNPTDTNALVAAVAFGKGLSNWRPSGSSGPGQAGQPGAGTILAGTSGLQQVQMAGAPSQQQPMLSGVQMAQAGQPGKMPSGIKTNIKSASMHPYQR
inactive: [1] 0.017 | [2] 0.007 | [3] -0.001 | [4] 0.021 | [5] 0.027 | [6] 0.008 | [7] 0 | [8] 0.014 | [9] 0.088 | [10] -0.005 | [11] 0.109 | [12] 0.024 | [13] 0.012 | [14] 0.036 | [15] 0.006 | [16] -0.03 | [17] -0.001 | [18] -0.005 | [19] -0.05 | [20] -0.058

MMS22L (UniProt Q6ZRQ5)
inactive: [1] 0.067 | [2] 0.032 | [3] 0 | [4] -0.093 | [5] 0.037 | [7] 0.064 | [8] 0.019 | [9] -0.021 | [11] -0.025 | [12] 0.049 | [15] -0.085 | [16] 0.007 | [17] -0.042 | [18] -0.049 | [20] 0.007

MDM2 isoform 11 (UniProt Q00987)
Chain of UniProt Q00987 (Q00987 whole entry, looked up): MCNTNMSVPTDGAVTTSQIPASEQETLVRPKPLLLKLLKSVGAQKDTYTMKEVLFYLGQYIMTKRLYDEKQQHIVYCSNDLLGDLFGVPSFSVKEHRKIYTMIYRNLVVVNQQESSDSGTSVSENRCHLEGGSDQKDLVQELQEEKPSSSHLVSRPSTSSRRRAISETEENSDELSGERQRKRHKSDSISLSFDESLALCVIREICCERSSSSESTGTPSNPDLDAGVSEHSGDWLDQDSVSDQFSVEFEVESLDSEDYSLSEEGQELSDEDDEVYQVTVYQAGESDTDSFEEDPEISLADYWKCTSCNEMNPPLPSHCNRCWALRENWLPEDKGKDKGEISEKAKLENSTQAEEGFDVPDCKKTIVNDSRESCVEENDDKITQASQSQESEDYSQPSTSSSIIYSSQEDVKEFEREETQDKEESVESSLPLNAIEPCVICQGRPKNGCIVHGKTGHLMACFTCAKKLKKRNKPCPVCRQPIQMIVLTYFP
inactive: [1] 0.108 | [2] -0.039 | [3] 0.037 | [4] -0.071 | [5] 0.021 | [6] 0.084 | [7] 0.04 | [10] 0.151 | [11] -0.071 | [13] 0.038 | [14] -0.08 | [15] -0.006 | [18] -0.074 | [19] 0.076

MPP5 (UniProt Q8N3R9)
inactive: [1] 0.039 | [2] -0.009 | [3] 0.027 | [4] -0.016 | [5] 0.038 | [6] 0.01 | [7] -0.038 | [8] -0.028 | [9] -0.013 | [10] 0.085 | [11] 0 | [13] 0.019 | [14] -0.063 | [15] -0.079 | [16] -0.082 | [17] -0.067 | [18] 0.017 | [19] 0.014

LSG1 (UniProt Q9H089)
Chain of UniProt Q9H089 (Q9H089 whole entry, looked up): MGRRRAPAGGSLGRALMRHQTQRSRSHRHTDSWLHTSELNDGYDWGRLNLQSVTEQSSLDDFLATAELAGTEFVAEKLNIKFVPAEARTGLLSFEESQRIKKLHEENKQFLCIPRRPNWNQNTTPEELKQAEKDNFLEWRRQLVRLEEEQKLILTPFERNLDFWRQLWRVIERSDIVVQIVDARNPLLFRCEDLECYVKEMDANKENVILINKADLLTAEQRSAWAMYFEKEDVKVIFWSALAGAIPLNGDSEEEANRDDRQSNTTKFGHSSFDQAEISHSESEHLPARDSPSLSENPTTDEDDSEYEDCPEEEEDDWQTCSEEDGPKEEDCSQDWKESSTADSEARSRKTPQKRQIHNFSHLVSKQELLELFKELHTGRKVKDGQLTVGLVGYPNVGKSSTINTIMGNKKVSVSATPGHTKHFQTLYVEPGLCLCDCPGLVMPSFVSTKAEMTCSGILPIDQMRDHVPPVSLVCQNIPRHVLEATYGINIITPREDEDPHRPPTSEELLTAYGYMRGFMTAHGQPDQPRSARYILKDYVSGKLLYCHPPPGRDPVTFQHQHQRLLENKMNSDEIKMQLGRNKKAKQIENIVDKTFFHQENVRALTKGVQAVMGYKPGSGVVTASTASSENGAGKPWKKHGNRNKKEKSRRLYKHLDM
inactive: [1] 0.044 | [2] 0.036 | [3] -0.059 | [4] -0.136 | [5] -0.021 | [6] 0 | [7] -0.114 | [8] -0.031 | [9] 0.103 | [10] -0.048 | [11] -0.083 | [12] -0.033 | [13] 0.026 | [14] 0.052 | [15] 0.032 | [16] 0.004 | [17] -0.187 | [18] 0.012 | [19] 0.013 | [20] 0.031

MAD2L2 (UniProt Q9UI95)
Chain of UniProt Q9UI95 (Q9UI95 whole entry, looked up): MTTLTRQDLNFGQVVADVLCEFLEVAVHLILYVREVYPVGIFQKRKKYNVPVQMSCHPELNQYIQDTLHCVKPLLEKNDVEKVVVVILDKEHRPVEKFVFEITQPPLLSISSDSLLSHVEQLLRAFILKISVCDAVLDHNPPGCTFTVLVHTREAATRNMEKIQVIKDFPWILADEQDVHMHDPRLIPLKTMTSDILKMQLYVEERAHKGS
inactive: [1] 0.173 | [2] 0.004 | [3] 0.209 | [4] -0.035 | [5] 0.035 | [6] -0.09 | [7] -0.101 | [8] 0.094 | [9] 0.102 | [10] 0.004 | [11] -0.015 | [12] -0.173 | [13] 0.103 | [14] -0.08 | [15] -0.03 | [16] -0.001 | [17] -0.059 | [18] 0.053 | [19] -0.106 | [20] -0.132

MICU2 (UniProt Q8IYU8)
inactive: [1] 0.025 | [2] 0.04 | [3] -0.008 | [4] -0.024 | [5] -0.011 | [6] 0.061 | [7] -0.094 | [8] -0.037 | [9] 0.038 | [10] -0.044 | [11] 0.036 | [12] -0.095 | [13] -0.019 | [14] -0.026 | [15] -0.016 | [16] -0.019 | [17] -0.004 | [18] 0.012 | [19] -0.018 | [20] 0.013

KIF2A isoform 4 (UniProt O00139)
inactive: [1] -0.008 | [2] 0.02 | [3] -0.014 | [4] -0.007 | [5] -0.037 | [6] 0.001 | [7] -0.022 | [8] -0.02 | [9] -0.041 | [10] -0.026 | [11] 0.031 | [12] 0 | [13] 0.017 | [14] 0.009 | [15] 0.002 | [16] -0.01 | [17] -0.002 | [18] -0.02 | [19] 0.032 | [20] 0.018
